Results filed as inconclusive are left out. A number with no mark means an inactive call. Calls of active or inactive are those of the source. Calls follow the shape of the dose curve; as a rule, active = well fitted curve in the direction sought with a large enough effect; inconclusive = small, poorly fitted or top-dose-only effect, or another doubt; inactive = no such curve, though single readings can be large; an effect the other way counts as inactive or inconclusive.

Experiment [1] in a line: Quantitative High-Throughput drug screen in 47 multiple myeloma cell lines against the NCATS MIPE library collection: KMS12PE_JCRB cell viability assay (AID 1918972). Also: nearly all actives have a fitted effect of over 30% in size. Also: potency is read from the fitted curve at half-maximal effect. Put shortly:
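Myeloma cell lines, 500 cells per well, exposed to MIPE 4.0 library compounds for 48 h at 37C, 5% CO2. Viability from ATP by CellTiter-Glo luminescence; normalised to DMSO (100%) and media-only (0%) wells.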

Experiment [2] can be described thus: Quantitative High-Throughput drug screen in 47 multiple myeloma cell lines against the NCATS MIPE library collection: NCIH929_DSMZ cell viability assay (AID 1918978). Also: nearly all actives have a fitted effect of over 35% in size. Also: potency is read from the fitted curve at half-maximal effect. In a few lines:
(§1)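 500 cells/well per myeloma line exposed to pinned MIPE 4.0 compounds for 48 h at 37 °C, 5% CO2. Viability read as ATP by CellTiter-Glo luminescence, normalised to DMSO-only (100%) and media-only (0%) wells.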

Experiment [3] can be described thus: Quantitative High-Throughput drug screen in 47 multiple myeloma cell lines against the NCATS MIPE library collection: OCIMY1_PLB cell viability assay (AID 1918979). Also: nearly all actives have a fitted effect of over 35% in size. In a few lines: as §1
Experiment [4] in a line: Quantitative High-Throughput drug screen in 47 multiple myeloma cell lines against the NCATS MIPE library collection: MM1R_ATCC cell viability assay (AID 1918981). Also: nearly all actives have a fitted effect of over 35% in size. Also: potency is read from the fitted curve at half-maximal effect. In a few lines:
as §1

Experiment [5] in a line: Quantitative High-Throughput drug screen in 47 multiple myeloma cell lines against the NCATS MIPE library collection: KMS28PE_JCRB cell viability assay (AID 1918983). Also: nearly all actives have a fitted effect of over 35% in size. Also: potency is read from the fitted curve at half-maximal effect. Put shortly: as §1
Experiment [6] is described as follows: Quantitative High-Throughput drug screen in 47 multiple myeloma cell lines against the NCATS MIPE library collection: L363_DSMZ cell viability assay (AID 1918984). Also: nearly all actives have a fitted effect of over 40% in size. Also: potency is read from the fitted curve at half-maximal effect. Put shortly: as §1
Experiment [7] in a line: Quantitative High-Throughput drug screen in 47 multiple myeloma cell lines against the NCATS MIPE library collection: OCIMY7_PLB cell viability assay (AID 1918987). Also: nearly all actives have a fitted effect of over 65% in size. Also: potency is read from the fitted curve at half-maximal effect. As to conditions: OCI-MY7 myeloma viability, CellTiter-Glo ATP, 48 h; viability (% of DMSO): at 45.8 µM (top of the series). In a few lines: as §1
A general note: ATP-based viability assays read luminescence as a measure of living cells.

Experiment [8] is described as follows: Quantitative High-Throughput drug screen in 47 multiple myeloma cell lines against the NCATS MIPE library collection: SKMM1_PLB cell viability assay (AID 1919863). Also: nearly all actives have a fitted effect of over 35% in size. Also: potency is read from the fitted curve at half-maximal effect. As to conditions: SKMM1 myeloma viability, CellTiter-Glo ATP, 48 h; viability: hits give low values. Put shortly:
as §1

Experiment [9] in a line: Quantitative High-Throughput drug screen in 47 multiple myeloma cell lines against the NCATS MIPE library collection: MOLP8_DSMZ cell viability assay (AID 1918977). Also: nearly all actives have a fitted effect of over 45% in size. Put shortly:
as §1

A short description of experiment [10]: Quantitative High-Throughput drug screen in 47 multiple myeloma cell lines against the NCATS MIPE library collection: MM1S_ATCC cell viability assay (AID 1918980). Also: nearly all actives have a fitted effect of over 45% in size. Also: potency is read from the fitted curve at half-maximal effect. Put shortly:
as §1

A short description of experiment [11]: Quantitative High-Throughput drug screen in 47 multiple myeloma cell lines against the NCATS MIPE library collection: LP1_DSMZ cell viability assay (AID 1918982). Also: nearly all actives have a fitted effect of over 35% in size. Put shortly:
as §1

Experiment [12] can be described thus: Quantitative High-Throughput drug screen in 47 multiple myeloma cell lines against the NCATS MIPE library collection: KMS34_JCRB cell viability assay (AID 1918985). Also: nearly all actives have a fitted effect of over 40% in size. Also: potency is read from the fitted curve at half-maximal effect. In a few lines: as §1
Experiment [13] in a line: Quantitative High-Throughput drug screen in 47 multiple myeloma cell lines against the NCATS MIPE library collection: KMS26_JCRB cell viability assay (AID 1918975). Also: nearly all actives have a fitted effect of over 45% in size. Also: potency is read from the fitted curve at half-maximal effect. In a few lines: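 Myeloma cells (500 per well) were exposed to MIPE 4.0 compounds by pin transfer and incubated 48 hours at 37C, 5% CO2. Viability was read as ATP by CellTiter-Glo luminescence, normalised to DMSO (100%) and media-only (0%) wells.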

Experiment [14] in a line: Quantitative High-Throughput drug screen in 47 multiple myeloma cell lines against the NCATS MIPE library collection: OPM1_PLB cell viability assay (AID 1918989). Also: nearly all actives have a fitted effect of over 40% in size. Also: potency is read from the fitted curve at half-maximal effect. In a few lines: as §1
A short description of experiment [15]: Quantitative High-Throughput drug screen in 47 multiple myeloma cell lines against the NCATS MIPE library collection: U266_ATCC cell viability assay (AID 1919864). Also: nearly all actives have a fitted effect of over 35% in size. Also: potency is read from the fitted curve at half-maximal effect. Put shortly:
as §1

A short description of experiment [16]: Quantitative High-Throughput drug screen in 47 multiple myeloma cell lines against the NCATS MIPE library collection: OCIMY5_PLB cell viability assay (AID 1918988). Also: potency is read from the fitted curve at half-maximal effect; nearly all actives have a fitted effect of over 65% in size. In a few lines: as §1
Experiment [17] is described as follows: Quantitative High-Throughput drug screen in 47 multiple myeloma cell lines against the NCATS MIPE library collection: MMM1_PLB cell viability assay (AID 1918976). Also: nearly all actives have a fitted effect of over 35% in size. Also: potency is read from the fitted curve at half-maximal effect. Put shortly:
as §1

The nature of experiment [18]: Quantitative High-Throughput drug screen in 47 multiple myeloma cell lines against the NCATS MIPE library collection: KMS21BM_JCRB cell viability assay (AID 1918974). Also: potency is read from the fitted curve at half-maximal effect. The following applies: ATP luminescence, 48 h; viability: at 45.8 µM (top of the series) unless noted. Put shortly: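 Primary qHTS used for cherry-picking: cells at 500/well, library compounds for 48 h (37C, 5% CO2), luminescent ATP assay.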

Broadly, the viability is a read-out of living cells in per cent, often relative to untreated cells. Turning to `COc1ccc2cccc(CCNC(C)=O)c2c1`, the Potency result in [1], in experiment [2], in experiment [3], in [4], in [5] and in [6] was “inactive” in each case. Further, in [7], the Potency result is “inactive”. Further, the viability in experiment [8] is 129%.

For the compound `c1cc(-c2sc(-c3ccncc3)c(-c3ccncc3)c2-c2ccncc2)ccn1`, the Potency in [1] was 2.96 µM (active); in experiment [2], 8.33 µM (active); in experiment [10], 26.4 µM (active); in [6], 3.32 µM (active); in [7] it was 5.26 µM (active). The Potency entry in experiment [9], in experiment [3], in experiment [11], in [5] and in [12] was “inactive” each time.

In the case of `CCCCCN(C)CCC(O)(P(=O)(O)O)P(=O)(O)O`, the Potency entry in [13], in experiment [3], in experiment [10], in experiment [11], in experiment [6] and in experiment [12] was “inactive” each time. Further, the Potency result in [7], in experiment [14] and in experiment [15] was “inactive” each time.

Turning to `O=C(O)c1c(Cl)c(Cl)c(Cl)c(Cl)c1-c1c2cc(I)c(=O)c(I)c-2oc2c(I)c(O)c(I)cc12`, the Potency in experiment [2] was 6.62 µM (active); in experiment [10], 6.62 µM (active); in experiment [4], 13.2 µM (active); in [5], 14.8 µM (active); in [16], 13.2 µM (active); in experiment [14], 9.35 µM (active).

Turning to `Nc1ncnc2ccccc12`, the Potency result in [9], in experiment [3], in experiment [4], in experiment [11] and in experiment [14] was “inactive” throughout. For the same compound, the Potency in experiment [2] is 26.4 µM (active); in experiment [7], 14.8 µM (active); in experiment [16] it was 26.4 µM (active).

Regarding `N[C@H](CSC(c1ccccc1)(c1ccccc1)c1ccccc1)C(=O)O`, the Potency result in experiment [17] is “inactive”. The Potency is 13.2 µM (active) in experiment [10]; 9.35 µM (active) in experiment [12]; 7.43 µM (active) in experiment [7]; 9.35 µM (active) in experiment [16]; 5.9 µM (active) in experiment [14]; 10.5 µM (active) in experiment [8].

In the case of `COC(=O)C1=CO[C@@H](O)[C@@H]2C(CO)=CC[C@@H]12`, the Potency in [4] is 18.7 µM (active). For the same compound, the Potency entry in experiment [11] is “inactive”.

`CC(C)(C)c1cc(C(=O)O)c(NC(=O)Nc2ccc3[nH]ncc3c2)s1`: the Potency entry in experiment [13], in experiment [17], in experiment [4], in experiment [11] and in experiment [12] was “inactive” in each case. For the same compound, the Potency in experiment [10] is 16.6 µM (active).

Regarding `CC1(C)CCC[C@@]2(C)[C@@H]1CC[C@@]1(C)OC(=O)C[C@H]21`, the Potency entry in experiment [18], in experiment [2], in [3], in experiment [11], in [5] and in [12] was “inactive” each time. In addition, the Potency result in experiment [14] was “inactive”. In addition, the figures for the Potency in [16] and in experiment [8] were 23.5 µM (active) and 8.33 µM (active), respectively.

For the compound `COc1cc(NC(=O)c2ccc(-c3ccc(Cl)cc3)o2)cc(OC)c1`, the Potency entry in experiment [13], in [4] and in experiment [11] was “inactive” throughout. Moreover, the Potency was 2.64 µM (active) in experiment [2], 1.05 µM (active) in experiment [10], 3.32 µM (active) in experiment [7] and 1.66 µM (active) in experiment [15]. Further, in experiment [8], the viability was 155%.

On to `CO[C@H]1C[C@@H]2CC[C@@H](C)[C@@](O)(O2)C(=O)C(=O)N2CCCC[C@@H]2C(=O)O[C@H]([C@H](C)C[C@@H]2CC[C@H](OP(C)(C)=O)[C@H](OC)C2)CC(=O)[C@H](C)C=C(C)[C@@H](O)[C@@H](OC)C(=O)[C@H](C)C[C@H](C)C=CC=CC=C1C`, for which, in experiment [18], the Potency is 18.7 µM (active). Moreover, the Potency entry in experiment [10], in experiment [4], in [11] and in experiment [5] was “inactive” each time. The viability in experiment [8] was 83.3%.

In the case of `CN(C)Cc1ccc(-c2nc3cccc4c3n2CCNC4=O)cc1`, in experiment [3], the Potency result is “inactive”. Further, the Potency in [10] was 18.7 µM (active); in [4], 20.9 µM (active); in experiment [6], 18.7 µM (active); in experiment [7], 8.33 µM (active); in experiment [16], 20.9 µM (active).

For the compound `CN(C)Cc1cccc(N=C(c2ccccc2)c2c(O)[nH]c3cc(C(=O)N(C)C)ccc23)c1`, the Potency in experiment [18] is 9.35 µM (active); in experiment [2], 18.7 µM (active); in experiment [10] it was 16.6 µM (active); in experiment [4], 4.69 µM (active); in [5] it was 18.7 µM (active); in experiment [6], 8.33 µM (active). The Potency in experiment [7] was 0.935 µM (active); in [16], 10.5 µM (active); in experiment [14], 18.7 µM (active); in experiment [15], 18.7 µM (active). Also, in experiment [3], the Potency result is “inactive”.

Consider `O=C(NOCC(O)CO)c1cc(Br)c(F)c(F)c1Nc1ccc(I)cc1F` (stereo not given), for which the Potency result in experiment [13], in experiment [9], in experiment [3], in [4], in experiment [5] and in experiment [6] was “inactive” throughout. Moreover, the Potency entry in experiment [15] is “inactive”. Moreover, the Potency in experiment [7] was 0.0166 µM (active).

As for `CO[C@H]1C[C@@H]2CC[C@@H](C)[C@@](O)(O2)C(=O)C(=O)N2CCCC[C@@H]2C(=O)O[C@H]([C@@H](C)C[C@@H]2CC[C@H](O)[C@H](OC)C2)CC(=O)[C@H](C)C=C(C)[C@@H](O)[C@@H](OC)C(=O)[C@H](C)C[C@H](C)C=CC=CC=C1C`, the Potency result in experiment [13], in experiment [4], in experiment [11], in [5] and in experiment [6] was “inactive” each time. In [8], the viability was 82.9%.

With `N#C[C@H]1C[C@H]2C[C@@H]2N1C(=O)[C@@H](N)C12CC3CC(CC(O)(C3)C1)C2`, the Potency was 1.48 µM (active) in experiment [17] and 4.18 µM (active) in experiment [10]. Also, the Potency result in experiment [3], in experiment [11], in [5], in experiment [6], in [12] and in experiment [14] was “inactive” in each case. In addition, the viability in experiment [8] is 119%.

For `COc1ccc(-n2c(C)c([N+](=O)[O-])c3ccc(O)cc32)cc1`, the Potency result in [9], in experiment [3], in experiment [5], in [14] and in experiment [15] was “inactive” in each case. Moreover, the Potency in experiment [10] was 0.833 µM (active); in experiment [4], 16.6 µM (active); in experiment [7], 14.8 µM (active); in experiment [8], 4.18 µM (active).

As to `CC(=O)Oc1cc2c(s1)CCN(C(C(=O)C1CC1)c1ccccc1F)C2` (stereo not given), the Potency is 2.96 µM (active) in experiment [13]; 1.48 µM (active) in [17]; 0.833 µM (active) in experiment [10]; 2.64 µM (active) in [5]; 0.935 µM (active) in experiment [6]; 0.935 µM (active) in [7]. Besides, the Potency in experiment [16] is 0.833 µM (active).

These data come from PubChem BioAssay (NCATS).
